Experimental data published in article PMC7862700, “An all-to-all approach to the identification of sequence-specific readers for epigenetic DNA modifications on cytosine”.

What was measured:
Experiment in all cases: DAPPL (digital affinity profiling via proximity ligation, sequencing); 10 mM Tris-HCl pH 7.5, 50 mM NaCl, 1 mM DTT, 4% glycerol, room temperature, 30 min; GST-TFs on glutathione beads, 16-mer random dsDNA library, 0.1% formaldehyde crosslink after washing; high values mean tight binding
FEV = biological target: T1, FEV (Homo sapiens, UniProt Q99581 1-238); conditions: protein: recombinant; tags: N-terminal GST; dsDNA, one strand shown
T1 sequence: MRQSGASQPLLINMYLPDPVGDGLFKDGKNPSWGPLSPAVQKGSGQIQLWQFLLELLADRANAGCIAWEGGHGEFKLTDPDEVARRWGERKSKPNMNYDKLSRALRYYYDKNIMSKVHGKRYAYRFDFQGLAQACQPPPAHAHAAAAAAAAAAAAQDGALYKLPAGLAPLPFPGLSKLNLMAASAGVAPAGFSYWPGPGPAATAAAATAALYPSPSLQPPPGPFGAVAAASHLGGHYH
Method in brief: (§1)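 In yeast, human transcription factors were expressed with a GST fusion, then pulled down on glutathione beads and given DNA barcodes. Pooled with a tag-only sample, they were exposed to 200 nmole of a 16-mer random double-stranded DNA library (Tris/NaCl/DTT/glycerol buffer, room temperature, 30 min), washed, crosslinked with 0.1% formaldehyde, proximity-ligated using BsaI/T4 ligase for 1 h at 37 °C, PCR-amplified and read on an Illumina NextSeq500. Each hexamer's frequency of reads for a factor, divided by the matching frequency for the tag-only sample, gives the binding signal.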

ETV5 = ETV5 (Homo sapiens, UniProt P41161 1-510); conditions: protein: recombinant; tags: N-terminal GST; dsDNA, one strand shown
Method in brief: as §1

HSF1 = HSF1 (Homo sapiens, UniProt Q00613 1-529); conditions: protein: recombinant; tags: N-terminal GST; chain copies: 3; dsDNA, one strand shown
Method in brief: as §1

SPIC = biological target: T2, SPIC (Homo sapiens, UniProt Q8N5J4 1-248); conditions: protein: recombinant; tags: N-terminal GST; dsDNA, one strand shown
T2 sequence: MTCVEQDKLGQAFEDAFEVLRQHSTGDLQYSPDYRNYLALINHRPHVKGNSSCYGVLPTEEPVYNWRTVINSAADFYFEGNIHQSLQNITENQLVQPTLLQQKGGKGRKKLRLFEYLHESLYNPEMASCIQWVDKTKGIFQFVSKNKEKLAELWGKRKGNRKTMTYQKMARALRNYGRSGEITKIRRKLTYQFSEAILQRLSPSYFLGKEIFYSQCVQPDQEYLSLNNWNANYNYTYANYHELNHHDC
Method in brief: as §1

ELF4 = ELF4 (Homo sapiens, UniProt Q99607 1-663); conditions: protein: recombinant; tags: N-terminal GST; dsDNA, one strand shown
Method in brief: as §1

ELK4 = biological target: T3, ELK4 (Homo sapiens, UniProt P28324-2 1-405); conditions: protein: recombinant; tags: N-terminal GST; dsDNA, one strand shown
T3 sequence: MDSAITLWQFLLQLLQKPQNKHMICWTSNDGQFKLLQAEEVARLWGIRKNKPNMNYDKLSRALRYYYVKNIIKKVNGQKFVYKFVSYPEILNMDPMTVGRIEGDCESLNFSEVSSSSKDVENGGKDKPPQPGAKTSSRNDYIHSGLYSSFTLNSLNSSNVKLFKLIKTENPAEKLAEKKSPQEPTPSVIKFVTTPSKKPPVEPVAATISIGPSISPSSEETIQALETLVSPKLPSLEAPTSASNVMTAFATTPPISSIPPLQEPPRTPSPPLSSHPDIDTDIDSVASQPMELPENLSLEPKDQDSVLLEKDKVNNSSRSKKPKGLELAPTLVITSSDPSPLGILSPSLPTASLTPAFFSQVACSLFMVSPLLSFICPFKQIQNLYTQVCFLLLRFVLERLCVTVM
Method in brief: as §1

ETV2 = biological target: T4, ETV2 (Homo sapiens, UniProt O00321 1-342); conditions: protein: recombinant; tags: N-terminal GST; dsDNA, one strand shown
T4 sequence: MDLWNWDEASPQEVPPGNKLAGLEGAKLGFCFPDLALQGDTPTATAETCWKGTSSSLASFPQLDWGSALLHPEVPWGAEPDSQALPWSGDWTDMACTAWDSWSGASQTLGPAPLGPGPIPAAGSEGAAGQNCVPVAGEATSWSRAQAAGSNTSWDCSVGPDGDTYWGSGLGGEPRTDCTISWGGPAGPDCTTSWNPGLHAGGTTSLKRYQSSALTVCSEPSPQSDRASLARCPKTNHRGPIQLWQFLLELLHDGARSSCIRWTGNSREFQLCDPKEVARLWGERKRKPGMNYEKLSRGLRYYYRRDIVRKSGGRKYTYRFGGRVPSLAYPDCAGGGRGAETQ
Method in brief: as §1

ELF3 = biological target: T5, ELF3 (Homo sapiens, UniProt P78545 1-371); conditions: protein: recombinant; tags: N-terminal GST; dsDNA, one strand shown
T5 sequence: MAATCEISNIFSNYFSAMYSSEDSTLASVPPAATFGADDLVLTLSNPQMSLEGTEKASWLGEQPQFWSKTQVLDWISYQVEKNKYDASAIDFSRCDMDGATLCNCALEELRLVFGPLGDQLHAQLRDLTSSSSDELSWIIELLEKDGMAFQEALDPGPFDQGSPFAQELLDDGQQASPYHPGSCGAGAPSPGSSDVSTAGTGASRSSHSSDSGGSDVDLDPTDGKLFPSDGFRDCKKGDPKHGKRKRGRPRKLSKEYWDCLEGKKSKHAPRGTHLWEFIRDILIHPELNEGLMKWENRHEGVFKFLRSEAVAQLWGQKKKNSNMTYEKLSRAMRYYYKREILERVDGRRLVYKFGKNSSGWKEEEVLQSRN
Method in brief: as §1

CRX = CRX (Homo sapiens, UniProt O43186 1-299); conditions: protein: recombinant; tags: N-terminal GST; dsDNA, one strand shown
Method in brief: as §1

ETV1 = ETV1 (Homo sapiens, UniProt P50549 1-477); conditions: protein: recombinant; tags: N-terminal GST; dsDNA, one strand shown
Method in brief: as §1

ERF = biological target: T6, ERF (Homo sapiens, UniProt P50548 1-548); conditions: protein: recombinant; tags: N-terminal GST; dsDNA, one strand shown
T6 sequence: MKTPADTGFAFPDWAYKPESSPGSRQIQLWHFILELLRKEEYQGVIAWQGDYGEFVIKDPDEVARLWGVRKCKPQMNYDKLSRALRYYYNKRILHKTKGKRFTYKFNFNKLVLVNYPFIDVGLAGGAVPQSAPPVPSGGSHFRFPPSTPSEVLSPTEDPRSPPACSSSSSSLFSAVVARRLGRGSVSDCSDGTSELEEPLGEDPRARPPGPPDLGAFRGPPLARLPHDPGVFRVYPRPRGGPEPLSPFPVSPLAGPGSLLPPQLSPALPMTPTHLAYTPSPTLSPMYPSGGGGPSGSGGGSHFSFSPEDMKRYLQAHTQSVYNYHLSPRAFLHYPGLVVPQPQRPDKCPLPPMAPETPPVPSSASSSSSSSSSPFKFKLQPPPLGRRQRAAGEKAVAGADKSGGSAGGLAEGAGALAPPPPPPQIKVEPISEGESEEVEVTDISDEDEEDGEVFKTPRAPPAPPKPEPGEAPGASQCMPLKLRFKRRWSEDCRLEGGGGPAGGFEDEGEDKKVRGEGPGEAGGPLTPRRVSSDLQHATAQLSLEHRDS
Method in brief: as §1

ETV3L = biological target: T7, ETV3L (Homo sapiens, UniProt Q6ZN32 1-361); conditions: protein: recombinant; tags: N-terminal GST; dsDNA, one strand shown
T7 sequence: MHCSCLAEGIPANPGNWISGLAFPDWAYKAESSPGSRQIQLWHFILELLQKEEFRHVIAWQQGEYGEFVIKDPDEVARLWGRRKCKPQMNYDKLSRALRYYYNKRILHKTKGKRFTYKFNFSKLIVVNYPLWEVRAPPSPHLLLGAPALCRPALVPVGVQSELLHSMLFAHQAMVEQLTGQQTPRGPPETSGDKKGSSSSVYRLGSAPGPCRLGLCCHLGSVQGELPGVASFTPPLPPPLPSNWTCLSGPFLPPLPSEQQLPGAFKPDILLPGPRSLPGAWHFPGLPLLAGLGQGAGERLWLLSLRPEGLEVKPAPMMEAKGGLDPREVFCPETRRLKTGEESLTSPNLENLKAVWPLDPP
Method in brief: as §1

ETS2 = biological target: T8, ETS2 (Homo sapiens, UniProt P15036 1-469); conditions: protein: recombinant; tags: N-terminal GST; dsDNA, one strand shown
T8 sequence: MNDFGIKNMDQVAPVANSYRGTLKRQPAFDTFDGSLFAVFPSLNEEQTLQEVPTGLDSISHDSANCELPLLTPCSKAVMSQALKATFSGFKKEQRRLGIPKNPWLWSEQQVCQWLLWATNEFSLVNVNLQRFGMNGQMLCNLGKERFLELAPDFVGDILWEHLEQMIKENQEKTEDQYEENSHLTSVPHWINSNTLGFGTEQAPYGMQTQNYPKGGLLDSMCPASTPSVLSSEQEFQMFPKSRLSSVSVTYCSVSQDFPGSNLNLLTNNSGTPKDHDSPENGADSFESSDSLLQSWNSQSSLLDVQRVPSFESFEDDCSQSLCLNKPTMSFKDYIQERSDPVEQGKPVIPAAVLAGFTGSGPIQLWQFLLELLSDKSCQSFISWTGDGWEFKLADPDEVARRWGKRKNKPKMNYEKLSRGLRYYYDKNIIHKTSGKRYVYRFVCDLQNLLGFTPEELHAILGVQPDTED
Method in brief: as §1

SPDEF = biological target: T9, SPDEF (Homo sapiens, UniProt O95238 1-335); conditions: protein: recombinant; tags: N-terminal GST; dsDNA, one strand shown
T9 sequence: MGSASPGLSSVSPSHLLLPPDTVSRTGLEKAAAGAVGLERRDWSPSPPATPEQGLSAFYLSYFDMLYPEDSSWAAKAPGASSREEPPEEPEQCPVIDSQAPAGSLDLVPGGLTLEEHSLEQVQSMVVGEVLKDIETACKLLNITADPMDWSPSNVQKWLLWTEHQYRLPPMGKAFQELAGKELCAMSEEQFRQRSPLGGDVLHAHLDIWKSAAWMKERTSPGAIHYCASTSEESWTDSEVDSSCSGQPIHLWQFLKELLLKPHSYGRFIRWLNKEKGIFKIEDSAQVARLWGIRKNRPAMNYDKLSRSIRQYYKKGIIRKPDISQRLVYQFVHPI
Method in brief: as §1

ETV7 = biological target: T10, ETV7 (Homo sapiens, UniProt Q9Y603 1-341); conditions: protein: recombinant; tags: N-terminal GST; dsDNA, one strand shown
T10 sequence: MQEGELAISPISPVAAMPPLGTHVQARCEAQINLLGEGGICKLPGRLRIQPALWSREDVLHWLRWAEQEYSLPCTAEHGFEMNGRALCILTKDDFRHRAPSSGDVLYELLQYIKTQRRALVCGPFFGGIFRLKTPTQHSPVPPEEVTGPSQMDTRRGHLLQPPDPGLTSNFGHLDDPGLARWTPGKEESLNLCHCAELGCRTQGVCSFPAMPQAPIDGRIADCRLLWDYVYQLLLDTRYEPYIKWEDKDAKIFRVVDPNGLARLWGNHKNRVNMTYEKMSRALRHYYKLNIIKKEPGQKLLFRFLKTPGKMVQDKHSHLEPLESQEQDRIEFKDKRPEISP
Method in brief: as §1

ELF5 = biological target: T11, ELF5 (Homo sapiens, UniProt Q9UKW6-2 1-255); conditions: protein: recombinant; tags: N-terminal GST; dsDNA, one strand shown
T11 sequence: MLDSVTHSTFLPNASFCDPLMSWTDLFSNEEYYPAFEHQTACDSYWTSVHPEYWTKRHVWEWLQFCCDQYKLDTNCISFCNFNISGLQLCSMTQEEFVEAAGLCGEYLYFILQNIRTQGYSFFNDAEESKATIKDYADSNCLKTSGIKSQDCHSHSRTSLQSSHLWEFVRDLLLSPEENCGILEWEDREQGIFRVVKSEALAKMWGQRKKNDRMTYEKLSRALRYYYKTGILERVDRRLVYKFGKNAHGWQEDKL
Method in brief: as §1

ETV3 = biological target: T12, ETV3 (Homo sapiens, UniProt P41162-2 1-143); conditions: protein: recombinant; tags: N-terminal GST; dsDNA, one strand shown
T12 sequence: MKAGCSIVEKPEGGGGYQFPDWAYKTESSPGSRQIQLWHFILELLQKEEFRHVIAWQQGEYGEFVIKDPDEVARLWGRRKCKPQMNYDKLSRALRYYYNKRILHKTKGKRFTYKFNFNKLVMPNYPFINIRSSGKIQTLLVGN
Method in brief: as §1

ETV6 = ETV6 (Homo sapiens, UniProt P41212 1-452); conditions: protein: recombinant; tags: N-terminal GST; dsDNA, one strand shown
Method in brief: as §1

Sequence of ETV6 (P41212 whole entry): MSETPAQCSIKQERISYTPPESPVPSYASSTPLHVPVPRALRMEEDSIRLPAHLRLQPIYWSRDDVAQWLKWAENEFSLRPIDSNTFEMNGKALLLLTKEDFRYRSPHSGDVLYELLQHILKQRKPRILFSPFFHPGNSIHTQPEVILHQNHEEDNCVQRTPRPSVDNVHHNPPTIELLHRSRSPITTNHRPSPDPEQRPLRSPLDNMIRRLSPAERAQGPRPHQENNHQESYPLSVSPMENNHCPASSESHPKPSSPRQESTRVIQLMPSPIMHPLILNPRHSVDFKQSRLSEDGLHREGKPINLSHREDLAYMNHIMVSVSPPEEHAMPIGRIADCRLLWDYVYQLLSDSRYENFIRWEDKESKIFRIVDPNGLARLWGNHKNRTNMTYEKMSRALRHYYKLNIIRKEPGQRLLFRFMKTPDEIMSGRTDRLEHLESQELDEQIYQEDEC
Sequence of CRX (O43186 whole entry): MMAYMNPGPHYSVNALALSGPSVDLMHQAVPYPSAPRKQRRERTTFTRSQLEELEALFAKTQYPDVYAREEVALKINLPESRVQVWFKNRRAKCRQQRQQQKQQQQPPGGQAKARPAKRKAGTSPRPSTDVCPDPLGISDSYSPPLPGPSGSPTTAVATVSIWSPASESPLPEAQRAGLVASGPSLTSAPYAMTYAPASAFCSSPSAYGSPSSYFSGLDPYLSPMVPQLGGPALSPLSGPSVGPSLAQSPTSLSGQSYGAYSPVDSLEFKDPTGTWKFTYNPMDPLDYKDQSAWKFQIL
Sequence of HSF1 (Q00613 whole entry): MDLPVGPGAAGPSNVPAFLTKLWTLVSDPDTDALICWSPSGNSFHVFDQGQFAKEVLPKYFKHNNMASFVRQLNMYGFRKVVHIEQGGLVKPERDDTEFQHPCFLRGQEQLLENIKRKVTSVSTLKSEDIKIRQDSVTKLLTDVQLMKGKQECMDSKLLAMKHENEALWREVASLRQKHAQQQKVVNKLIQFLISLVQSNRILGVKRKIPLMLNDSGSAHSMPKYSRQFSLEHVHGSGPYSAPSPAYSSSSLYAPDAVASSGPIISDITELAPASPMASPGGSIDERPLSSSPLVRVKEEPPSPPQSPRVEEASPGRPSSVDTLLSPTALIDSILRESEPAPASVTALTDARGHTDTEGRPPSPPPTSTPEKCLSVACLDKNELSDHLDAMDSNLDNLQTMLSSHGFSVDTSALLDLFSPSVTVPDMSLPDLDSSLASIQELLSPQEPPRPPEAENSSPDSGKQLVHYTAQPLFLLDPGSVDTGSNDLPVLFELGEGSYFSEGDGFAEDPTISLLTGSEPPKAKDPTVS
Sequence of ELF4 (Q99607 whole entry): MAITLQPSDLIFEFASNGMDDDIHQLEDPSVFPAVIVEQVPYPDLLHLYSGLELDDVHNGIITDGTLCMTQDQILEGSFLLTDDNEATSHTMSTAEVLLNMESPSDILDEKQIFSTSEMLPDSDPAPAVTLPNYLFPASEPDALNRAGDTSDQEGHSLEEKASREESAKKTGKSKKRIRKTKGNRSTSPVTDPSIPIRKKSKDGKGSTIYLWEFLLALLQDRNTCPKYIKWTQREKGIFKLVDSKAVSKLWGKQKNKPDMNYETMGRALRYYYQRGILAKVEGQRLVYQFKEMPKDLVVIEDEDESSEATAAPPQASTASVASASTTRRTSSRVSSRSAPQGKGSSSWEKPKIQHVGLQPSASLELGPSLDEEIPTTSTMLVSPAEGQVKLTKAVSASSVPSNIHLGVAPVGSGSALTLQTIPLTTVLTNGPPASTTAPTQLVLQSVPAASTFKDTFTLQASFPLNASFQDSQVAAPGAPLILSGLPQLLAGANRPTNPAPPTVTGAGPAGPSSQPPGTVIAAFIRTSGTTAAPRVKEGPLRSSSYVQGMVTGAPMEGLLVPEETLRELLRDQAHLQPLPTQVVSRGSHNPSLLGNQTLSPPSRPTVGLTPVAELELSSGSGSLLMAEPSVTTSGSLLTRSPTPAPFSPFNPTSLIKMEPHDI
Sequence of ETV5 (P41161 whole entry): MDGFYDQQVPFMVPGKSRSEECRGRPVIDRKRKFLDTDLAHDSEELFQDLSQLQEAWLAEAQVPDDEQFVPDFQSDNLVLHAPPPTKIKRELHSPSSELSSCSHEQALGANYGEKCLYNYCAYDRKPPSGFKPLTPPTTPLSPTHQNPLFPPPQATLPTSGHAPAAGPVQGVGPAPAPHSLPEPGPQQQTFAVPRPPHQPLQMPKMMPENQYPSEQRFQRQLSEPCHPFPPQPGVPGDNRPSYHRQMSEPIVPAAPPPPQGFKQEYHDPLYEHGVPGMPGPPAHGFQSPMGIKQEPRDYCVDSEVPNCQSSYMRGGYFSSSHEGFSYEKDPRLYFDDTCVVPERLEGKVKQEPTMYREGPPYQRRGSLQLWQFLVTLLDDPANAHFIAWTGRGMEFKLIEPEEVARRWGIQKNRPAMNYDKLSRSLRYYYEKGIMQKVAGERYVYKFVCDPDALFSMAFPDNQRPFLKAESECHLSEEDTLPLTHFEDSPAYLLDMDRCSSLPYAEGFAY
Sequence of ETV1 (P50549 whole entry): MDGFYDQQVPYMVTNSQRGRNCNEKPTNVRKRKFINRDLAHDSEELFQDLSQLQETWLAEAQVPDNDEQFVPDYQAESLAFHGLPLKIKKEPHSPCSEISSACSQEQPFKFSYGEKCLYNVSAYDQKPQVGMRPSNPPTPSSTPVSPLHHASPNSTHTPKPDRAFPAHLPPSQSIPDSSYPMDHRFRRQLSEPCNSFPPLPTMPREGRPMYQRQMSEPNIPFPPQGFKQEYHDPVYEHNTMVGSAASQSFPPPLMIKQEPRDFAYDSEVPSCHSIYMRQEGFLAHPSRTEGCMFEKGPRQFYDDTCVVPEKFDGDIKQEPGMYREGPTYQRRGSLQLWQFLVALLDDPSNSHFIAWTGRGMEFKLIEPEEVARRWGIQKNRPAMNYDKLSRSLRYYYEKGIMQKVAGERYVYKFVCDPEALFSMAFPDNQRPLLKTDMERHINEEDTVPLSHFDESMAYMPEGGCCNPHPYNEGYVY

## TATCGC
FEV
  binding signal: 1.17 fold enrichment (6-mer frequency, TF over GST control)
ETV5
  binding signal: 1.13 fold enrichment (6-mer frequency, TF over GST control)
HSF1
  binding signal: 1.22 fold enrichment (6-mer frequency, TF over GST control)
SPIC
  binding signal: 1.21 fold enrichment (6-mer frequency, TF over GST control)
ELF4
  binding signal: 1.23 fold enrichment (6-mer frequency, TF over GST control)
ELK4
  binding signal: 1.3 fold enrichment (6-mer frequency, TF over GST control)
ETV2
  binding signal: 1.07 fold enrichment (6-mer frequency, TF over GST control)
ELF3
  binding signal: 1.1 fold enrichment (6-mer frequency, TF over GST control)
CRX
  binding signal: 1.41 fold enrichment (6-mer frequency, TF over GST control)
ETV1
  binding signal: 1.22 fold enrichment (6-mer frequency, TF over GST control)
ERF
  binding signal: 1.18 fold enrichment (6-mer frequency, TF over GST control)
ETV3L
  binding signal: 1.15 fold enrichment (6-mer frequency, TF over GST control)
ETS2
  binding signal: 1.1 fold enrichment (6-mer frequency, TF over GST control)
SPDEF
  binding signal: 1.17 fold enrichment (6-mer frequency, TF over GST control)
ETV7
  binding signal: 1 fold enrichment (6-mer frequency, TF over GST control)
ELF5
  binding signal: 1.19 fold enrichment (6-mer frequency, TF over GST control)
ETV3
  binding signal: 1.13 fold enrichment (6-mer frequency, TF over GST control)
ETV6
  binding signal: 1.08 fold enrichment (6-mer frequency, TF over GST control)
